The text below walks through data of PubChem BioAssay (Tox21).

Values joined by “and” are separate entries in the source; they are usually repeats but may differ in a detail not shown here. Equal values may be shown once. Records with an inconclusive call do not appear. The source holds several records for some structures; these can differ, active in one and inactive in another. Active and inactive are the calls of the source. Unless noted, calls follow the shape of the dose curve; as a rule, active = well fitted curve in the direction sought with a large enough effect in the repeat runs; inconclusive = weak or mixed curves; inactive = no such curve, though single readings can be large; an effect the other way counts as inactive or inconclusive.

The nature of assay [1]: qHTS assay for small molecule agonists of the p53 signaling pathway (AID 651631; calls by dose curve; also: nearly all actives have a fitted effect of over 15% in size). The method in brief:
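HCT-116 cells carrying a stable p53 response element–beta-lactamase reporter were plated, rested 5 h at 37 °C, then exposed to compound in DMSO for 16 h at 37 °C; reporter activity was read as FRET substrate fluorescence after 2 h at room temperature.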

Assay [2] is described as follows: qHTS assay for small molecule agonists of the p53 signaling pathway - cell viability (AID 651633; calls by dose curve; also: nearly all actives have a fitted effect of over 30% in size; also: potency is read from the fitted curve at half-maximal effect). The method in brief: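 p53RE-bla cells were treated with compound for 16 hours at 37 C. Cytotoxicity was then measured as CellTiter-Glo luminescence after 30 min at room temperature.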
Assay [3] can be described thus: qHTS assay for small molecules that induce genotoxicity in human embryonic kidney cells expressing luciferase-tagged ATAD5 - cell viability (AID 651634; calls by dose curve; also: nearly all actives have a fitted effect of over 25% in size). In short, it runs like this:
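Live-cell protease activity (CellTiter-Fluor, fluorescence) indicates viability. HEK293T cells with luciferase-tagged ATAD5; 15.5 hr compound treatment at 37C.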

Assay [4] in a line: qHTS assay for small molecule disruptors of the mitochondrial membrane potential - cell viability (AID 720634; calls by dose curve;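 also: human HepG2 liver cancer cells; nearly all actives have a fitted effect of over 20% in size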). In short, it runs like this: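 Human hepatoma HepG2 cells were treated for 1 hr with test chemicals, then given m-MPI dye and CellTiter-Glo. Cell viability reflects luminescence proportional to cellular ATP.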
(In general: Quantitative high-throughput screening tests each substance at several concentrations.)

Assay [5] is described as follows: qHTS assay for small molecule disruptors of the mitochondrial membrane potential (AID 720635). Also: potency is read from the fitted curve at half-maximal effect. The method in brief: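 HepG2 cells exposed to compound 1 hr at 37C, then Mito-MPS dye 30 min. Ratio read of aggregate (540/590 nm) versus monomer (490/535 nm) fluorescence.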
Assay [6] is described as follows: qHTS assay to test for compound auto fluorescence at 590 nm (red) in HepG2 cells (AID 720674). In short, it runs like this: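 Seeding: 2,000 HepG2 cells/well, MEM/10% FBS, overnight 37 C. Dosing: compound vs DMSO. Incubation: 1 hr, 37 C, 5% CO2. Read: fluorescence 540 ex/590 em, Rose Bengal sodium as red reference.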
The nature of assay [7]: qHTS assay to test for compound auto fluorescence at 535 nm (green) in HepG2 cells (AID 720675).
A short description of assay [8]: qHTS assay to test for compound auto fluorescence at 460 nm (blue) in HEK293 cells (AID 720678). In short, it runs like this: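 Intrinsic compound fluorescence is recorded in live HEK293 cultures after overnight incubation at 37C, 5% CO2, using excitation 405 nm and emission 460 nm. Values are referenced to triamterene.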
Assay [9] can be described thus: qHTS assay to test for compound auto fluorescence at 590 nm (red) in HEK293 cells (AID 720679). The method in brief: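 Red autofluorescence, HEK293 cells: 2,000 cells/well; attach 4-5 hr 37C; add 23 nL cpd or DMSO; incubate o/n 37C 5% CO2; read Ex540/Em590; Rose Bengal sodium reference.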
The nature of assay [10]: qHTS assay to test for compound auto fluorescence at 535 nm (green) in HEK293 cells (AID 720680).
The nature of assay [11]: qHTS assay to test for compound auto fluorescence at 460 nm (blue) in HEK293 cell free culture (AID 720681). In short, it runs like this: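 Compounds were added to cell-free DMEM with 10% FBS and fluorescence read directly. The blue channel used 405 nm excitation and 460 nm emission, with triamterene as the reference fluorophore.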
The nature of assay [12]: qHTS assay to test for compound auto fluorescence at 535 nm (green) in HEK293 cell free culture (AID 720682). In short, it runs like this: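 Read-out: 485/535 nm fluorescence intensity, calibrated against fluorescein. Medium only (DMEM + 10% FBS, no cells); test compound or DMSO vehicle added by pintool before plate reading.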
A short description of assay [13]: qHTS assay to test for compound auto fluorescence at 590 nm (red) in HEK293 cell free culture (AID 720683). In short, it runs like this: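 Cell-free wells of DMEM with 10% FBS received compound, and intrinsic fluorescence was read at excitation/emission 540/590 nm. Values expressed as equivalence to Rose Bengal sodium.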
Assay [14] in a line: qHTS assay to test for compound auto fluorescence at 590 nm (red) in HepG2 cell free culture (AID 720684). In short, it runs like this: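 Compounds are added to culture medium (MEM, 10% FBS) lacking cells, then fluorescence is read at excitation 540 nm, emission 590 nm, with Rose Bengal sodium as the equivalency standard.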
Assay [15] is described as follows: qHTS assay to test for compound auto fluorescence at 460 nm (blue) in HepG2 cell free culture (AID 720685). In short, it runs like this: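 Compound (23 nL) or DMSO pinned into cell-free MEM with 10% FBS; blue fluorescence read at 405/460 nm excitation/emission, expressed as auto-fluorescence equivalency to triamterene.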
Assay [16] is described as follows: qHTS assay to test for compound auto fluorescence at 535 nm (green) in HepG2 cell free culture (AID 720686).
The nature of assay [17]: qHTS assay to test for compound auto fluorescence at 460 nm (blue) in HepG2 cells (AID 720687). In short, it runs like this:
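HepG2 cells in MEM with 10% FBS, attached overnight at 37 C, were exposed to compound or DMSO for 1 hr at 37 C, 5% CO2. Blue fluorescence was read at 405/460 nm, with triamterene as reference fluorophore.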

Assay [18] addresses Glucocorticoid receptor (Homo sapiens) (UniProt P04150). The experiment in a line: qHTS assay to identify small molecule agonists of the glucocorticoid receptor (GR) signaling pathway (AID 720691; active = well fitted activation curve with a large enough effect in the signal ratio in the repeat runs, not every such curve was filed as active; the % refers to the signal ratio). Conditions: GR-bla HeLa, beta-lactamase reporter ratio, 18 h; activation: at 62.4 µM (top of the series). The method in brief: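 Beta-lactamase reporter activity, read as fluorescence intensity, was measured in GR-bla HeLa cells exposed to compounds for 18 h at 37 C and then loaded with LiveBLAzer B/G FRET substrate for 2 h at room temperature.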

The nature of assay [19]: qHTS assay for small molecules that induce genotoxicity in human embryonic kidney cells expressing luciferase-tagged ATAD5 (AID 651632). Also: nearly all actives have a fitted effect of over 15% in size. The method in brief:
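Genotoxicity read-out via ATAD5-luciferase: HEK293T cells, 16 hr compound incubation at 37C, Amplite detection.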

For assay [20], the target named is Glucocorticoid receptor (Homo sapiens) (UniProt P04150). Nature of the assay: qHTS assay to identify small molecule antagonists of the glucocorticoid receptor (GR) signaling pathway (AID 720692; active = well fitted inhibition curve with a large enough effect in the signal ratio in the repeat runs, not every such curve was filed as active; the % refers to the signal ratio). The method in brief: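 Fluorescence from cleaved LiveBLAzer B/G FRET substrate reports GRE-driven beta-lactamase in HeLa cells; compounds are tested against 5 nM dexamethasone (final) over 18 h at 37 C, substrate incubation 2 h at room temperature.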
Glucocorticoid receptor (Homo sapiens), sequence (P04150 whole entry, looked up): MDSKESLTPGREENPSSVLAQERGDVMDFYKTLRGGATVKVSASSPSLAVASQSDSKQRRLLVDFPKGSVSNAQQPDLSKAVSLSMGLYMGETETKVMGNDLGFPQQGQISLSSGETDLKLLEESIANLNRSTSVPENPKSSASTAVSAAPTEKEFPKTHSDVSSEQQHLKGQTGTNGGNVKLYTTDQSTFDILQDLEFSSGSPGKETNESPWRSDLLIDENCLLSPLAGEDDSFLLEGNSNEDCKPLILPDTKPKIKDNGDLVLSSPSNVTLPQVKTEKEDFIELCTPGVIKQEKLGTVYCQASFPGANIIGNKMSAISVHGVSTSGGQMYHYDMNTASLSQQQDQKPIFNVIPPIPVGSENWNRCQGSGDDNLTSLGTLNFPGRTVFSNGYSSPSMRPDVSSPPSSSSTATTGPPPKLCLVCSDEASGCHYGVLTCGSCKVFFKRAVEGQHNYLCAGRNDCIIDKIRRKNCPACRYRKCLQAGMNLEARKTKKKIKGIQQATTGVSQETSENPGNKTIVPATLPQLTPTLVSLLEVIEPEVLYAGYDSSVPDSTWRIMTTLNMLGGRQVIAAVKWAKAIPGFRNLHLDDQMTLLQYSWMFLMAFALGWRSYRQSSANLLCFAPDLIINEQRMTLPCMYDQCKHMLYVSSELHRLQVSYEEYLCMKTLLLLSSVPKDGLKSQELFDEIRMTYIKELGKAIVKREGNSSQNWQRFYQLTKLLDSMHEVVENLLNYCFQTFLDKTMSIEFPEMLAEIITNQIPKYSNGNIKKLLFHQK
% is scaled to controls: 0 for no effect and ±100 for the full control effect.

As to `ON=C1CCCC1`, the Potency entry in assay [1], in [2], in assay [3], in assay [4], in assay [5] and in [6] was “inactive” each time. The Potency result in [7], in [8], in [9], in assay [11], in assay [13] and in [14] was “inactive” each time. Besides, the Potency result in assay [15], in assay [16], in assay [17] and in assay [18] was “inactive” each time. In addition, the outcome in assay [10] and in assay [12] was inactive.

As to `O=[N+]([O-])c1ccccc1Nc1ccccc1`, the Potency entry in assay [1], in assay [19], in assay [2], in assay [4], in assay [6] and in [7] was “inactive” each time. Besides, the Potency result in assay [8], in assay [9], in assay [11], in [13], in assay [14] and in assay [15] was “inactive” throughout. Further, the Potency entry in assay [16], in assay [17] and in [18] was “inactive” each time. Moreover, the call in assay [10] and in assay [12] was inactive.

Consider `CC(C)(C)C(=O)OCOC(=O)[C@@H]1N2C(=O)[C@@H](NC(=O)[C@H](N)c3ccccc3)[C@H]2SC1(C)C`, for which the Potency entry in assay [1], in assay [2], in assay [3], in assay [4] and in assay [5] was “inactive” throughout. In addition, the fluorescence, relative to Rose Bengal in [6] was 0.612% [at 18.6 µM] (inactive). The fluorescence, % of fluorescein control in assay [7] was -0.113% [at 18.6 µM] (inactive); in assay [16], -0.0041% [at 18.6 µM] (inactive). The fluorescence, % of triamterene in assay [8] is 0.0033% [at 18.6 µM] (inactive). The fluorescence, % of fluorescent control in assay [9] was 0.201% [at 18.6 µM] (inactive); in assay [11] it was 0.0397% [at 18.6 µM] (inactive); in [13] it was 0.0827% [at 18.6 µM] (inactive); in [15] it was 0.014% [at 18.6 µM] (inactive); in [17] it was 0.061% [at 18.6 µM] (inactive). The fluorescence, % of fluorescein in assay [10] was -0.024% [at 18.6 µM] (inactive). The activity change in assay [12] is 0.023% [at 18.6 µM] (inactive). The fluorescence, % of Rose Bengal in [14] was -0.0322% [at 18.6 µM] (inactive).

As to `CC(C)(C)c1ccc(C(=O)O)cc1`, the Potency entry in [1], in assay [19], in assay [2], in assay [3], in assay [6] and in [7] was “inactive” in each case. Also, the Potency entry in assay [8], in assay [9], in assay [11], in [13], in assay [14] and in assay [16] was “inactive” in each case. The Potency entry in assay [17], in [18] and in [20] was “inactive” throughout. Also, the outcome in assay [10] and in [12] was inactive.

Take `Cc1cc2c(cc1C(F)(F)F)N(C(=O)Nc1ccc(Oc3cccnc3C)nc1)CC2`: the Potency entry in assay [1], in assay [19], in assay [2], in assay [6], in assay [7] and in assay [8] was “inactive” each time. Also, the Potency entry in assay [9], in [11], in [13], in assay [14], in assay [15] and in assay [16] was “inactive” throughout. Also, the Potency entry in assay [17], in [18] and in [20] was “inactive” throughout. In assay [5], the Potency is 12.4 µM (active). Further, the outcome in assay [10] and in assay [12] was inactive.

For `CC(=O)N1CCN(c2ccc(OC[C@H]3CO[C@](Cn4ccnc4)(c4ccc(Cl)cc4Cl)O3)cc2)CC1`, the Potency result in [1], in [19], in assay [4], in assay [6], in [7] and in [8] was “inactive” throughout. In addition, the Potency result in assay [9], in assay [11], in assay [13], in [14], in assay [16] and in [17] was “inactive” each time. For the same compound, the Potency entry in assay [18] and in [20] was “inactive” each time. In addition, the Potency entry was “inactive and 61.1 µM (active)” in assay [2]; 4.86 µM (active) in assay [5]. The compound was called inactive in assay [10] and in assay [12].
